# Compound activity (PubChem BioAssay)
# This excerpt belongs to a sample that is enriched for hits.
# Pf Dd2 growth: qHTS Primary assay for Inhibitors of Plasmodium falciparum Dd2 growth in vitro. P. falciparum Dd2 growth, SYBR Green, 72 h. Potency, µM (highest dose often 28.9 µM), hits mostly inhibitors. actives 4.3% (n = 120,000). AID 1347417, 2020; active means well fitted inhibition curve with a large enough effect; further: nearly all actives have a fitted effect of over 65% in size
#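 Readout: SYBR Green fluorescence, 485 nm excitation, 535 nm emission, after ~16 h lysis at 37C. Before that, Dd2-infected red cells (2.5% hematocrit) grew 72 h with compound, 29 uM top final concentration.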
# Numbers stand for hits; n = inactive; [ ] = dose if it differs, or a comment.
SMILES,Pf Dd2 growth
Cn1ccnc1CN1CCN(CC2(O)CNCCOC2)CC1 (centres undefined),n
COc1ccc(-n2cc(CN3CCCC(CO)C3)c(-c3cccc(F)c3)n2)cc1 (centres undefined),13µM
O=C(NCC(F)F)C1CN(c2ccccc2)C(=O)N1 (centres undefined),n
O=C(Nc1ccc(C2(C(=O)NCc3ccc4c(c3)OCO4)CCCCC2)cc1)C1CC1,13µM
Cc1nc(-c2ccc(F)cc2)n(CC(=O)Nc2cc(F)ccc2F)c(=O)c1CCO,n
Cn1nc(C2CCN(C(=O)c3ccoc3)CC2)c2c1CCOC2,n[5.79 µM]
O=C(NCc1ccc(Cl)cc1)c1cc(S(=O)(=O)N2CCCCC2)c[nH]1,11.2µM
CCN(CC)c1cc(C)c2cc(NC(=O)/C=C/c3cc(OC)c(OC)c(OC)c3)ccc2n1,1.1µM
O=C(Nc1ccc(Cl)cc1)c1ccc2c(c1)N(Cc1ccccc1)CCS2,4.5µM
Fc1ccc(-c2noc([C@@H]3CCCN3Cc3ccccc3)n2)nc1,n
CN(C)Cc1ccc(-c2cc(-c3cn[nH]c3)c3cncn3c2)cc1,n
O=C(Cc1ccccc1Cl)N1CCN(c2cc(-c3ccccc3)[nH]n2)CC1,n
Cc1c(F)cccc1NC(=O)N1CC2CC(C1)[C@H]1CCCC(=O)N1C2 (some centres undefined),n
Cc1ccc(-c2noc([C@@H]3C[C@H](NC(=O)CC(C)(C)CC(=O)O)CN3C)n2)cc1,n
Cn1cnc2cc(NC(=O)C[C@H]3NC(=O)c4ccccc4NC3=O)ccc21,n
O=C1[C@@H]2C[C@@H](CN2C2CCOCC2)Oc2ccccc2N1Cc1ccccn1,n
O=C(CC1N=C2c3ccccc3N=C(SCC(=O)Nc3ccc(F)cc3)N2C1=O)NCc1cccs1 (centres undefined),n
CN1CCN(C(=O)c2cc3c(s2)CCN(C(=O)c2ccc(Cl)cc2)C3)CC1,11µM
CCCN1CCN(C(=O)Cn2c(-c3cccs3)cc3cc(F)ccc32)CC1,n
Clc1ccc(CCNc2nc3ccccc3c3nc(-c4ccccc4)nn23)cc1,n
COc1ccc(-c2nc3nc(C)cc(Nc4cccc(C(F)(F)F)c4)n3n2)cc1,n
CCOc1ccccc1NC(=O)c1c(NC(=O)c2ccccc2C)sc2c1CCC(C)C2 (centres undefined),n
COc1ccccc1NC(=O)c1cc2c(C)nn(-c3ccccc3)c2s1,n
Cc1cc(C(=O)N2CCC(Cc3nc(-c4ccccc4)n[nH]3)CC2)nn1C,n
CC(CCc1ccccc1)NC(=O)CC[C@H]1NC(=O)c2ccccc2NC1=O (some centres undefined),n
SMILES,Pf Dd2 growth
COc1ccc(NC(=O)N2Cc3[nH]cnc3C[C@H]2c2nc(-c3ccc(OC)cc3)no2)cc1,n
CCc1nc2c(=O)n(CC(=O)N3CCN(C4CCCCC4)CC3)nc(C)c2s1,n
COC[C@@H]1CN(Cc2cc(Cl)ccc2F)C[C@H]1C(N)=O,n
COc1cc(Cl)ccc1C(=O)NC1CCN(c2cc(-c3cccs3)[nH]n2)C1 (centres undefined),n
Cc1ccc([S+](=O)([O-])N2CCc3nc(C4CC4)nc(-c4ccc(Cl)cc4)c3C2)cc1,n
Cn1cc(C(=O)NCC(=O)N2CCCCCNC(=O)CC2c2ccccc2)cn1 (centres undefined),n
CCOC(=O)C1(Cc2ccc(F)cc2)CCCNC1 (centres undefined),2.82µM
CCc1cccc(-n2nnnc2N2CCN(C(=O)Nc3ccc(C)c(Br)c3)CC2)c1,n
COCCn1c(C)cnc1CC1CCCN(C(=O)C2(c3ccc(OC)cc3)CC2)C1 (centres undefined),n
Cn1cc(-c2cnc3[nH]cc(CC(=O)NC4CCC4)c3c2)cn1,n
CCn1ccc2cc(S(=O)(=O)N3CCC(C(=O)NCCc4ccccc4)CC3)ccc21,n
Cc1ccc([S+](=O)([O-])N2CCc3nc(C)nc(-c4ccc(Cl)cc4)c3CC2)cc1,n
O=C(CC[C@@H]1CNC(=O)[C@@H]2C[C@H](NC(=O)c3ccccc3)CN12)NCc1ccc(F)cc1,n
COc1ccc(CNC(=O)c2cc3cn(C(C)C)cc3s2)cc1,n
O=C(NCc1cccnc1)c1ccc(-c2ccc(N3CCSCC3)nc2)cc1,n
Cc1ccc(NC(=O)c2oc3ccc(S(=O)(=O)N4CCCCCC4)cc3c2C)cc1Cl,n
CCOc1ccc(C(=O)N2CCc3cc(OC)c(OC)cc3C2COc2ccc3c(C)cc(=O)oc3c2)cc1OCC (centres undefined),3.16µM
CCN(CC)c1ccc(CN(C(=O)Cc2coc3ccc(C)cc23)C2CCS(=O)(=O)C2)cc1 (centres undefined),12.6µM
O=C(NCCc1csc2nc(-c3ccc(F)cc3)nn12)c1cccc(C(F)(F)F)c1,n[5.79 µM]
Cc1ccc2c(c1)-c1cc(C)nn1C(c1cc(Br)ccc1O)N2 (centres undefined),13µM
O=C1NC2(Cc3ccccc31)CN(CC1CCOCC1)C2,n
Cc1nc(-c2cccc(S(=O)(=O)N3CCC(C(=O)NCc4ccccc4Cl)CC3)c2)no1,n
CCc1cn(C[C@H](NC(=O)c2ccco2)C(=O)O)c(=O)[nH]c1=O,n
O=C1Nc2ccccc2CN(CC2CCCCC2)C12CCNCC2,11.2µM
CC(C)(CC(=O)O)CC(=O)N[C@H]1C[C@H]2C(=O)Nc3ccc(-c4ccsc4)cc3C(=O)N2C1,n
O=C(C1CCC1)N1CC[C@H]2COC(=O)N2c2ccccc2C1,n
